Sampled rows, rich in hits. Any-hit rate of the full collection: about 8.1%.
KB-3-1 tox – KB-3-1 parental cell cytotoxicity; 400,000 compounds, 1.4% hits; Potency, µM (series often up to 46.1 µM), actives largely listed as cytotoxic; AID 1347075; KB-3-1 viability, CellTiter-Glo ATP luminescence, 72 h; note: % is set by controls: 0 for no effect and ±100 for the full control effect; nearly all actives have a fitted effect of over 60% in size
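Multi-concentration cytotoxicity screen in KB-3-1 cells grown in DMEM lacking phenol red with 10% FBS. After 72 h at 37 °C with compound, ATP-dependent luminescence was recorded.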
MCF10A rereplic – inducers of DNA re-replication in MCF 10A breast cells; Potency, µM (top dose mostly 46.1 µM), for inactives: top-dose activity, positive = re-replication, actives largely listed as activators; AID 624296; 350,000 compounds, 2.9% hits; MCF 10A DNA re-replication, Hoechst nuclear intensity, 48 h; note: % of control where 0% means no effect; nearly all actives have a fitted effect of over 50% in size
SW480 rerep – induces DNA re-replication in SW480 colon adenocarcinoma cells; SW480 DNA re-replication, Hoechst DNA content imaging, 48 h; 340,000 compounds, 1.8% hits; Potency, µM (highest dose often 46.1 µM), inactives show top-dose re-replication activation, usual class: activators; note: % of control where 0% means no effect; nearly all actives have a fitted effect of over 55% in size
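DNA re-replication was detected as more nuclei of elevated Hoechst intensity after 48 hr exposure to compound (23 nL pinned per well of 250 cells).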
KB-V1 MDR tox – KB-V1 MDR subline cytotoxicity; Potency, µM (top dose mostly 46.1 µM), actives largely listed as cytotoxic; AID 1347076; KB-V1 MDR cells viability, CellTiter-Glo, 72 h; 400,000 compounds, 3.4% hits; note: % is set by controls: 0 for no effect and ±100 for the full control effect; nearly all actives have a fitted effect of over 60% in size
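Cytotoxicity via CellTiter-Glo luminescence after 72 h compound exposure at 37 degrees C. Cells: drug-selected KB-V1 line, DMEM phenol-red free plus 10% FBS. Compounds tested at multiple concentrations; normalized data fitted to concentration-effect curves.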
ELG1 repair inh – ELG1-dependent DNA repair inhibition. HEK293T ELG1-luciferase reporter, luminescence, 16 h; DNA damage induced by 5-fluorouridine. 330,000 compounds, 2.3% hits. Potency, µM (series often up to 46.1 µM), without a hit: at the top dose activity change, negative = inhibition, hits mostly inhibitors; note: % is set by controls: 0 for no effect and ±100 for the full control effect; nearly all actives have a fitted effect of over 55% in size
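Overnight (16 hr) co-exposure of 2,000 cells/well to 5-fluorouridine and compound at 37 °C preceded detection. Luciferase was quantified via ONE-Glo luminescence; loss of signal denotes inhibition.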
Active calls of the source: *; i = inactive; ? = inconclusive; / = not tested or not shown; [ ] = remark or other dose. Calls come from the whole dose curve; as a rule, active = well fitted curve in the direction sought with a large enough effect; inconclusive = small, poorly fitted or top-dose-only effect, or another doubt; inactive = no such curve, though single readings can be large; an effect the other way counts as inactive or inconclusive. Potency is the fitted concentration of half-maximal effect.

SMILES	KB-3-1 tox	MCF10A rereplic	SW480 rerep	KB-V1 MDR tox	ELG1 repair inh
O=c1[nH]nc(Br)c(=O)n1C(c1ccccc1)c1ccccc1	?	0%	2%	23µM*	/
OC[C@@H]1CN(Cc2ccc(F)cc2)C[C@H](n2cnc3c(N4CCOCC4)ncnc32)O1	i	/	/	i	/
O=S1(=O)C=C(Sc2nnc(-c3ccccc3)o2)c2ccccc21	15µM*	?	0.58µM*	?	16µM*
Cc1cccc(N2CCN(C(=O)c3ccc4c(Cl)c5c(nc4c3)CCCC5)CC2)c1C	i	/	/	i	/
C#CCOCCOCCOCCNc1nc(N2CCN(C(=O)[C@H]([C@@H](C)CC)n3cc(CCC(=O)O)nn3)CC2)nc(N2CCN(C(=O)[C@H](CCCCN)n3cc(CC(C)O)nn3)CC2)n1 (stereo partly specified)	i	8%	-8%	i	/
CCOC(=O)c1ccc(NS(=O)(=O)c2ccc(Br)s2)cc1	i	/	/	i	/
Cc1ccc(C(=O)N2CCN(c3ccc(NC(=S)NC(=O)c4cccs4)cc3)CC2)cc1	?	?	10µM*	i	?
CNC(=O)C1CC(=O)N(c2ccc(OCC(=O)Nc3ccccc3)cc2)C1 (stereo unspecified)	i	-6%	-5%	i	/
CO/N=C/C(=N\Nc1ccc(OC)cc1)C(=O)c1ccc(OC)cc1	?	14%	?	12µM*	?
O=C(Cn1cc2c(n1)CCCC2)Nc1cc(C(F)(F)F)ccc1Cl	i	/	/	i	/
Cc1ccccc1NC(=S)NC(NC(=O)COc1ccccc1)C(Cl)(Cl)Cl (stereo unspecified)	?	7%	10%	?	-17%
COc1ccc(NS(=O)(=O)c2cccc(NC(=O)CCC(=O)c3ccc(Cl)cc3)c2)cc1	i	?	9%	18µM*	?
COc1ccc(CCNS(=O)(=O)c2cccc(S(=O)(=O)N3CCCC3)c2)cc1OC	i	3%	-7%	18µM*	?
CCOc1ccc(C(=O)NCc2ccccc2)cc1Br	i	2%	70%	18µM*	14%
Oc1[nH]c2ccccc2c1N=Nc1ccccc1Cl	i	-1%	-1%	i	/
Cc1ccc(OCC(=O)Nc2ccc(N3CCN(C(=O)c4ccc(C)cc4)CC3)cc2)cc1	i	-16%	-16%	i	?
COc1ccccc1OCc1cc(C(=O)N2CCN(C)C(c3ccccc3)C2)no1 (stereo unspecified)	i	16%	0%	i	?
C=CCOc1cccc(C2C(C(=O)c3cc4ccccc4o3)=C(O)C(=O)N2c2cc(C)on2)c1 (stereo unspecified)	i	21µM*	?	i	2%
CCOC(=O)C1CCN(C(=O)c2sc3nc(-c4ccc(F)cc4)cn3c2C)CC1	i	3%	-10%	23µM*	?
Cc1ccc2c(c1)c(C)cc[n+]2Cc1ccccc1	8.2µM*	1%	1%	i	-14%
CC1(C)CC(NC(=O)c2cc(Cl)ccc2Cl)CC(C)(C)N1	i	2%	9.2µM*	i	-3%
O=C(O)COc1ccc(CCNS(=O)(=O)c2ccccc2)s1	/	-1%	-4%	/	/
CC(C)C(NC(=O)c1ccccc1)C(=O)OCC(=O)N1CCCCC1 (stereo unspecified)	i	7%	-5%	i	-2%
COc1ccc(CN2CCN(c3cc(C)nc4c5c(C)cc(C)nc5nn34)CC2)cc1F	i	4%	9%	2.3µM*	-2%
CCOC(=O)c1cnn(-c2ccc(NS(=O)(=O)c3ccc(Cl)cc3)cc2)c1C(F)(F)F	i	?	-10%[9.22 µM]	i	23µM*
SMILES	KB-3-1 tox	MCF10A rereplic	SW480 rerep	KB-V1 MDR tox	ELG1 repair inh
C=C(C(=O)c1ccccc1)C(CC(=O)c1ccccc1)c1ccccc1 (stereo unspecified)	?	9.2µM*	18µM*	?	13µM*
O=C(Nc1ccc(N2CCOCC2)c(Cl)c1)c1ccc(F)cc1	i	?	-7%	15µM*	?
CCSc1nnc(NC(=O)c2nc(S(=O)(=O)Cc3ccc(F)cc3)ncc2Cl)s1	?	27%	?	i	-24%
COc1ccc(NC(=O)Cn2c(=O)n(CCC(=O)NCc3ccccc3OC)c(=O)c3ccccc32)cc1Cl	i	/	/	?	/
CC(OC(=O)Cn1[nH]c(=O)c2ccccc2c1=O)C(=O)NC1(C#N)CCCCC1 (stereo unspecified)	i	-1%	-4%	i	0%
COc1ccc(C(=O)c2ccc(C)cc2)c(OC)c1OC	?	16µM*	?	?	/
O=C(NNC(=O)c1cccc(S(=O)(=O)N2CCCCC2)c1)c1ccccc1	i	-8%	-4%	i	-12%
Cc1cc2nc3ccc(=[N+](C)C)cc-3sc2cc1N	?	-5%	?	16µM*	0.65µM*
O=C(NCc1cccc(F)c1)c1cccc2c1C(=O)c1ccc(N3CCC(Cc4ccccc4)CC3)cc1S2(=O)=O	i	12µM*	-2%	i	1%
O=C(/C=C/c1ccc([N+](=O)[O-])cc1)Nc1cccc(S(=O)(=O)NC2=NCCCCC2)c1	i	10%	1%	18µM*	15µM*
O=C(Nc1ccccn1)c1cc(-c2ccc(Cl)s2)nc2ccccc12	?	21µM*	-2%	?	?
O=C(c1ccccc1)c1ccc(C(=O)N2CCOCC2)cc1	i	0%	1%[9.22 µM]	i	9%
COc1cc2nc(CC(C)C)n(NC(=O)c3ccccc3)c(=O)c2cc1OC	i	1%	-4%	7.3µM*	-5%
COc1cc2c(O)c3c(c(-c4ccc5c(c4)OCO5)c2cc1OC)C(=O)OC3	15µM*	?	23µM*	4.6µM*	?
COc1ccc(-c2sc3ccc(OC)cc3c2C#Cc2cncn2C)cc1	?	?	-1%	?	5.8µM*
CCCCNC(=O)C1C(c2ccc(C(F)(F)F)cc2)=Nc2ccccc2N1C(=O)c1cccc2ccccc12 (stereo unspecified)	i	/	/	i	/
O=S(=O)(c1ccc(F)cc1)N1CCN(c2nc(-c3cccs3)nc3ccccc23)CC1	i	/	/	i	/
CCOC(=O)CNC(c1ccccc1)c1cc(Br)ccc1NC(C)=O (stereo unspecified)	i	-6%	2.9µM*	i	-12%
Oc1ccc(/C=N/NC(=S)NCc2ccco2)cc1	i	-3%	-5%	i	-1%
CCN(CC(=O)Nc1ccc(OC)cc1)C(=O)Cc1ccc(OC)c(S(=O)(=O)N2CCOCC2)c1	i	3%	-10%	i	21%
CCN(Cc1ccncc1)C(=O)c1ccc(C)c(S(=O)(=O)N2CCCCC2)c1	/	?	20%	/	?
COc1ccc(NC(=O)c2nnn(Cc3ccc(Br)cc3F)c2N)c(OC)c1	i	/	/	i	/
CCCCOC(=O)Nc1ccc(S(=O)(=O)Nc2ccc([N+](=O)[O-])cc2)cc1	i	15%	?	21µM*	16%
Cc1cc(/C=N\NC(=O)CC(=O)NC2CCCCC2)c(C)n1-c1ccc(Cl)cc1	i	20%	10%	21µM*	-10%
CCOC(=O)c1ccc(-n2c(CCC(=O)O)ccc2-c2ccccc2)cc1O	i	/	/	i	/
